Shown are actives, neighbours in structure and some others; about 3.6% of the full set was active somewhere.
APOBEC3G inh: APOBEC3G (human) deaminase inhibition. AID 493012. inhibition, % at 20 µM. 330,000 compounds, 0.28% hits. recombinant A3G, ssDNA deamination FAM/TAMRA fluorescence. Q9HC16;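 active means inhibition of at least 40% at 20 µM, with no more than 30% in the related APOBEC3A deaminase screen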
Target sequence (Q9HC16 whole entry, looked up): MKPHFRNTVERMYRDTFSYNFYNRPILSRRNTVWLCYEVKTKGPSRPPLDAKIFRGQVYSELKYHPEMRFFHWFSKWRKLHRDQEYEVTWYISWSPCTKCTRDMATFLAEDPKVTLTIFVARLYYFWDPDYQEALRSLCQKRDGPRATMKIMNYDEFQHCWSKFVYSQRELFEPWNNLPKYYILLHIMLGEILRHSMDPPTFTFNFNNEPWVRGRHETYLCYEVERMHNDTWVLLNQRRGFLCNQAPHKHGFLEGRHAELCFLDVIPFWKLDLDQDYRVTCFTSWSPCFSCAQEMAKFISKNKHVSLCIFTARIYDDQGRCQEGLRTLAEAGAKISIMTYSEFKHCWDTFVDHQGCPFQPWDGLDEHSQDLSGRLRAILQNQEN
PHOSPHO1 block: PHOSPHO1 (human) inhibition. Q8TCT1. recombinant PHOSPHO1, absorbance phosphatase assay. inhibition, % at 13.3 µM. 290,000 compounds, 1.1% hits; in the data active means inhibition above about 60%
A3A deaminase: inhibitors of human APOBEC3A DNA deaminase | P31941 | recombinant A3A, FAM/TAMRA ssDNA deamination fluorescence | inhibition, % at 20 µM | 330,000 compounds, 0.41% hits;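 active means at least 40% inhibition at 20 µM here, with at most 30% in a related deaminase screen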
Target sequence (P31941 whole entry, looked up): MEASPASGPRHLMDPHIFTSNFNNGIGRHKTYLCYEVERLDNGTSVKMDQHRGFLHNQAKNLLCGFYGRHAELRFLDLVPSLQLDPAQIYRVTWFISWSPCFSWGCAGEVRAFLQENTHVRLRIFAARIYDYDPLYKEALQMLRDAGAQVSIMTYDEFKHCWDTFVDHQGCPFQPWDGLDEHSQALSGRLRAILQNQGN
MITF act: MITF TRPM1 promoter activation in melanoma cells | SK-MEL-5 TRPM1-promoter luciferase, 24 h; % of positive control, neutral wells = 0 | 300,000 compounds, 0.75% hits | activation, % at 12.5 µM | AID 588334;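 active means mean activation of at least 80% with every replicate also reaching 80%; inconclusive means mean reaches 80% but some replicate falls short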
Wnt act: activators of Wnt/beta-catenin signaling | Wnt/beta-catenin reporter cell assay, activator, plate reader | activation, % at 9.35 µM | 300,000 compounds, 1.2% hits | AID 743398; in the data active means activation above about 30%, passing the limit was not always enough; inconclusive means no clear call, values can overlap the other calls
esBAF inh: SWI/SNF esBAF complex inhibition. AID 602393. reporter increase, % at 12.5 µM. 350,000 compounds, 2% hits. mouse ES cells, Bmi1-luciferase knock-in reporter, 24 h; 100% = twice the neutral-well signal; in the data active means activation above about 40%; inconclusive means no clear call, values can overlap the other calls;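 further: a rise in the Bmi1 reporter signal indicates esBAF inhibition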
A number is an active result.

`CCCCN1CC(O)=C(c2nc3ccccc3[nH]2)C1=N` gave APOBEC3G inh inactive, PHOSPHO1 block inactive, A3A deaminase inactive, MITF act inactive, Wnt act inactive and esBAF inh 58.
For COc1ccccc1NS(=O)(=O)c1cc(NC(=O)c2sccc2C)ccc1N1CCOCC1 the results were APOBEC3G inh inactive, PHOSPHO1 block inactive, A3A deaminase inactive, MITF act inactive, Wnt act inactive and esBAF inh inactive.
`CCn1c(CSCc2ccc(F)cc2)nnc1SCC(=O)NCc1ccccc1` gave APOBEC3G inh inactive, PHOSPHO1 block 64.4, A3A deaminase inactive, MITF act inactive and esBAF inh inactive.
COc1ccc(-c2ccc([C@H]3[C@@H](C#N)N(C(=O)c4cccc(F)c4)[C@@H]3CO)cc2)cc1 was read as esBAF inh 50.7.
For Cc1ccc(C(=O)O/N=C(\N)c2ccc(Br)cc2)cc1 the results were APOBEC3G inh inactive, PHOSPHO1 block inactive, A3A deaminase inactive, MITF act 89 and esBAF inh 82.
COc1ccc2cc(-c3nc4ccccc4n3C)c(=O)oc2c1 was read as APOBEC3G inh inactive, PHOSPHO1 block inactive, A3A deaminase inactive, MITF act 90.4, Wnt act inactive and esBAF inh 87.0.
Screening CCOC(=O)c1ccc2[nH]c(C)c(C)c2c1 returned APOBEC3G inh inactive, A3A deaminase inactive, MITF act inactive and esBAF inh 59.
Screening N/C(=N\OC(=O)Cc1ccc(Cl)cc1)c1ccccn1 returned APOBEC3G inh inactive, PHOSPHO1 block inactive, A3A deaminase inactive, MITF act inactive and esBAF inh 46.9.
Screening CC(C)(C)OC(=O)C[C@@H]1C/C=C\C[C@@H](CC(=O)N[C@H](CO)Cc2ccccc2)C(=O)N2CCC[C@@H]2COC1=O returned APOBEC3G inh inactive, A3A deaminase inactive, MITF act inactive, Wnt act 56 and esBAF inh inactive.
CC1(C)CC(=O)C(N=Nc2ccc(Cl)cc2)=C(O)C1 was read as APOBEC3G inh inactive, PHOSPHO1 block inactive, A3A deaminase inactive, MITF act inactive and Wnt act inactive.
Screening CCS(=O)(=O)Nc1ccc2c(c1)C(=O)N(C)C[C@@H](OC)[C@H](C)CN(C(=O)NC(C)C)[C@@H](C)CO2 returned esBAF inh inactive.
CC(C)COC(=O)c1ccc2c(c1O)C(=O)c1ccccc1C2=O was read as APOBEC3G inh inactive, PHOSPHO1 block 80.4, A3A deaminase inactive, Wnt act inactive and esBAF inh inactive.
Screening O=C(C[C@H]1CC[C@@H]2[C@H](COC[C@@H](O)CN2Cc2nccs2)O1)NCc1ccc(Cl)cc1 returned esBAF inh inactive.
For O=C(CSc1nccn1-c1ccc(F)cc1)NCc1ccc2c(c1)OCO2 the results were APOBEC3G inh inactive, PHOSPHO1 block 64.7, A3A deaminase inactive, MITF act inactive and esBAF inh inactive.
O=C(O)c1c[nH]c(=S)n1-c1ccc(F)cc1 was read as APOBEC3G inh inactive, PHOSPHO1 block 104, A3A deaminase inactive, MITF act inactive and esBAF inh inactive.
For CCCC(=O)OCC(=O)Nc1ccc(N=Nc2ccccc2)cc1 the results were PHOSPHO1 block inactive, MITF act inactive and Wnt act 50.8.
`COc1ccc2c(c1)O/C(=C\c1sccc1C)C2=O` gave APOBEC3G inh inactive, PHOSPHO1 block inactive, A3A deaminase inactive, MITF act inactive and esBAF inh 42.
`Cc1noc(C)c1CSc1nc2ccccc2s1` gave APOBEC3G inh inactive, PHOSPHO1 block inactive, A3A deaminase inactive, Wnt act inactive and esBAF inh inactive.
For COc1ccc(S(=O)(=O)Nc2ccc3c(c2)OC[C@@H](C)N(Cc2cc(F)ccc2F)C[C@@H](C)[C@H](OC)CN(C)C3=O)cc1 the results were esBAF inh inactive.
`C[C@H](CO)N1C[C@H](C)[C@H](CN(C)S(=O)(=O)c2cn(C)cn2)Oc2ncc(C#CC(C)(C)O)cc2C1=O` gave esBAF inh inactive.
Screening CNC[C@@H]1Oc2c(NC(=O)Nc3ccc4c(c3)OCO4)cccc2C(=O)N([C@@H](C)CO)C[C@H]1C returned esBAF inh inactive.
For O=C(OC1CCCCC1)c1ccc(NC(=O)c2ccco2)cc1 the results were APOBEC3G inh inactive, PHOSPHO1 block inactive, A3A deaminase inactive, MITF act inactive, Wnt act inactive and esBAF inh 60.
COc1cc(OC)nc(NC(=O)CSc2nc3ccccc3o2)n1 was read as APOBEC3G inh inactive, PHOSPHO1 block inactive, A3A deaminase inactive, MITF act inactive and esBAF inh inactive.
O=c1cc(CSc2nc3ccccc3c(=O)[nH]2)c2ccc(O)cc2o1 was read as PHOSPHO1 block 60, MITF act inactive and Wnt act inactive.
COc1ccc(NC(=O)N(C)C[C@@H]2OCCCC[C@@H](C)Oc3ccc(NS(=O)(=O)c4cccs4)cc3C(=O)N([C@@H](C)CO)C[C@H]2C)cc1 was read as esBAF inh inactive.
Screening COc1ccc(-n2c(O)c(C=Nc3ccccc3)c3ccccc3c2=O)cc1 returned APOBEC3G inh inactive, PHOSPHO1 block inactive, A3A deaminase inactive, MITF act inactive, Wnt act inactive and esBAF inh inactive.
C[C@H](CO)N1C[C@H](C)[C@@H](CN(C)S(=O)(=O)c2cccs2)Oc2ccc(NC(=O)C3CCCCC3)cc2CC1=O was read as esBAF inh inactive.
CN1C(=O)c2cc(NC(=O)Cc3cccs3)ccc2OC[C@@H]2O[C@H](CC(=O)NCCCN3CCOCC3)CC[C@@H]21 was read as esBAF inh inactive.
For CN1CCN(C(=O)C[C@@H]2CC[C@H]3[C@@H](COc4ccc(NC(=O)C5CCOCC5)cc4C(=O)N3C)O2)CC1 the results were esBAF inh inactive.
`C[C@H](CO)N1C[C@H](C)[C@H](CN(C)S(C)(=O)=O)Oc2c(NC(=O)Nc3ccc(F)cc3)cccc2C1=O` gave esBAF inh inactive.
Screening CNC[C@@H]1Oc2ccc(NS(=O)(=O)c3cn(C)cn3)cc2C(=O)N([C@H](C)CO)C[C@@H]1C returned esBAF inh inactive.
For C[n+]1c(-c2ccccc2)sc([S-])c1-c1ccccc1 the results were APOBEC3G inh inactive, A3A deaminase inactive and Wnt act 44.
`CCC(=O)N[C@H]1C=C[C@H](CC(=O)NCCN2CCCCC2)O[C@@H]1CO` gave esBAF inh inactive.
`CCN(CC(=O)NCc1cccs1)C(=O)c1ccc(Cl)c(Cl)c1` gave APOBEC3G inh inactive, A3A deaminase inactive, MITF act inactive, Wnt act inactive and esBAF inh inactive.
